# According to the supplement of paper PMC9844399:
# Structures can show the parent of a compound that is named as a salt.
# Test system: HeLa
# Test: nuclear count per well, robust Z-score vs DMSO; higher = more cells (less toxicity)
# Conditions: 10 µM; 6 h
# 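Throughout, for MALAT1 nuclear FISH intensity, robust Z-score vs DMSO: High-content confocal imaging of branched-DNA amplified FISH in 384-well plates, Hoechst-defined nuclei, score is well value minus plate DMSO median over DMSO robust SD, four wells per compound.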
# 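Throughout, for nuclear count per well, robust Z-score vs DMSO: Hoechst-stained nuclei counted by automated confocal imaging of four fields per well in 384-well plates, with the robust Z-score based on the per-plate DMSO median and robust SD.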
row,Compound,nuclear count per well
1,CSc1ccc2c(c1)N(CCC1CCCCN1C)c1ccccc1S2 (stereo not drawn) [Thioridazine hydrochloride],0.72
2,O=C1CCc2c(ccc3ccccc23)O1 [Splitomycin],0.693
3,NC1=NCC2c3ccccc3Cc3ccccc3N12 (stereo not drawn),0.00591
4,Nc1nnc(-c2cccc(Cl)c2Cl)c(N)n1 [Lamotrigine],-0.337
5,Cn1c(=O)c2c(ncn2CC(O)CO)n(C)c1=O (stereo not drawn) [Dyphylline],1.46
6,Nc1ncn([C@@H]2O[C@H](CO)[C@@H](O)[C@H]2O)c(=O)n1 [Azacytidine],0.175
7,CN(C)CCC(c1ccc(Cl)cc1)c1ccccn1 (stereo not drawn) [Chlorpheniramine Maleate],0.425
8,COc1cc2ncnc(Nc3ccc(F)c(Cl)c3)c2cc1OCCCN1CCOCC1 [Gefitinib],-1.31
9,CCCCCC[C@@H]([C@@H](C)O)n1cnc2c(N)ncnc21,-0.102
10,COc1ccc([C@@H]2Sc3ccccc3N(CCN(C)C)C(=O)[C@@H]2OC(C)=O)cc1,0.374
11,COc1ccc2cccc(CCNC(C)=O)c2c1 [Agomelatine],-0.949
12,C[C@@H]1[C@H](O)[C@@H](C)/C=C/C=C/C=C/C=C/C=C/C=C/C=C/[C@H](O[C@@H]2O[C@H](C)[C@@H](O)[C@H](N)[C@@H]2O)C[C@@H]2O[C@](O)(C[C@@H](O)C[C@@H](O)[C@H](O)CC[C@@H](O)C[C@@H](O)CC(=O)O[C@H]1C)C[C@H](O)[C@H]2C(=O)O [Amphotericin B],0.998
13,C=CC1=C(C(=O)O)N2C(=O)[C@@H](NC(=O)/C(=N\O)c3csc(N)n3)[C@H]2SC1 [Cefdinir],1.25
14,CCC1(c2ccccc2)C(=O)NCNC1=O [Primidone],0.218
15,"CCCCCCCCCCCCC/C=C/[C@@H](O)[C@H](CO)N(C)C [N,N-Dimethylsphingosine]",-0.832
16,CC1(C)O[C@@H]2C[C@H]3[C@@H]4CCC5=CC(=O)CC[C@]5(C)[C@@]4(F)[C@@H](O)C[C@]3(C)[C@]2(C(=O)CCl)O1 [Halcinonide],0.253
17,O=c1[nH]cnc2c1ncn2[C@H]1CC[C@@H](CO)O1 [Didanosine],-0.203
18,NC(=O)NO [Hydroxyurea],-0.528
19,O=C1CCC(N2C(=O)c3ccccc3C2=O)C(=O)N1 (stereo not drawn) [Thalidomide],0.328
20,CC(C)NNC(=O)c1ccncc1 [Iproniazid Phosphate],-0.732

row,Compound,nuclear count per well
1,Cc1cn(-c2cc(NC(=O)c3ccc(C)c(Nc4nccc(-c5cccnc5)n4)c3)cc(C(F)(F)F)c2)cn1 [Nilotinib],-0.24
2,CNC(=C[N+](=O)[O-])NCCSCc1csc(CN(C)C)n1 [Nizatidine],0.264
3,"CCCCCC#CCC#CCC#CCC#CCCCC(=O)O [5,8,11,14-Eicosatetraynoic acid]",-0.123
4,OC(c1cc(C(F)(F)F)nc2c(C(F)(F)F)cccc12)C1CCCCN1 (stereo not drawn),-1.03
5,CC(=O)OCC[N+](C)(C)C [Acetylcholine Chloride],-0.214
6,CN(C)CCc1c[nH]c2ccc(CS(=O)(=O)N3CCCC3)cc12 [Almotriptan],-0.368
7,CCc1ccc(CCOc2ccc(CC3SC(=O)NC3=O)cc2)nc1 (stereo not drawn),0.0308
8,CNCC[C@@H](Oc1ccccc1C)c1ccccc1,-0.742
9,C[C@]12CCC(=O)C=C1[C@@H]1C[C@@H]1[C@H]1[C@@H]3[C@@H]4C[C@@H]4[C@@]4(CCC(=O)O4)[C@@]3(C)CC[C@@H]12 [Drospirenone],-0.133
10,CCCCC[C@H](O)/C=C/C1=C(C/C=C\CCCC(=O)O)C(=O)CC1 [Prostaglandin B2],1.37
11,Nc1nc(Cl)nc2c1ncn2[C@@H]1O[C@H](CO)[C@@H](O)[C@@H]1F [Clofarabine],-0.461
12,Cc1c(C(=O)Nc2ccc(N3C[C@@H](C)O[C@@H](C)C3)nc2)cccc1-c1ccc(OC(F)(F)F)cc1,0.565
13,COc1cc2c3cc1Oc1c(OC)c(OC)cc4c1[C@@H](Cc1ccc(OC(=O)c5ccc([N+](=O)[O-])cc5)c(c1)Oc1ccc(cc1)C[C@@H]3N(C)CC2)N(C)CC4,1.12
14,CN1[C@@H]2CC[C@H]1C[C@@H](OC(c1ccccc1)c1ccccc1)C2 [Benztropine Mesylate],0.869
15,O=[N+]([O-])c1cccc2c(Br)[nH]nc12 [Bromo-7-nitroindazole],-0.0311
16,Cc1ccsc1C(=CCCN1CCC[C@@H](C(=O)O)C1)c1sccc1C,1.09
17,CCCC[C@@H](C=O)NC(=O)[C@H](CC(C)C)NC(=O)OCc1ccccc1 [Calpeptin],0.364
18,O=c1oc2ccccc2c(O)c1Cc1c(O)c2ccccc2oc1=O [Dicumarol],0.274
19,CN1CCN(C(c2ccccc2)c2ccc(Cl)cc2)CC1 (stereo not drawn),0.39

# Test system: HeLa
# Test: MALAT1 nuclear FISH intensity, robust Z-score vs DMSO; higher = more nuclear MALAT1 lncRNA, active = -3 or less
# Conditions: 10 µM; 6 h
row,Compound,MALAT1 nuclear FISH intensity
1,CSc1ccc2c(c1)N(CCC1CCCCN1C)c1ccccc1S2 (stereo not drawn) [Thioridazine hydrochloride],-0.701 (inactive)
2,O=C1CCc2c(ccc3ccccc23)O1 [Splitomycin],-0.762 (inactive)
3,NC1=NCC2c3ccccc3Cc3ccccc3N12 (stereo not drawn),-0.578 (inactive)
4,Nc1nnc(-c2cccc(Cl)c2Cl)c(N)n1 [Lamotrigine],1.21 (inactive)
5,Cn1c(=O)c2c(ncn2CC(O)CO)n(C)c1=O (stereo not drawn) [Dyphylline],-0.0388 (inactive)
6,Nc1ncn([C@@H]2O[C@H](CO)[C@@H](O)[C@H]2O)c(=O)n1 [Azacytidine],1.11 (inactive)
7,CN(C)CCC(c1ccc(Cl)cc1)c1ccccn1 (stereo not drawn) [Chlorpheniramine Maleate],-0.0115 (inactive)
8,COc1cc2ncnc(Nc3ccc(F)c(Cl)c3)c2cc1OCCCN1CCOCC1 [Gefitinib],-0.291 (inactive)
9,CCCCCC[C@@H]([C@@H](C)O)n1cnc2c(N)ncnc21,-0.253 (inactive)
10,COc1ccc([C@@H]2Sc3ccccc3N(CCN(C)C)C(=O)[C@@H]2OC(C)=O)cc1,-0.0376 (inactive)
11,COc1ccc2cccc(CCNC(C)=O)c2c1 [Agomelatine],-0.97 (inactive)
12,C[C@@H]1[C@H](O)[C@@H](C)/C=C/C=C/C=C/C=C/C=C/C=C/C=C/[C@H](O[C@@H]2O[C@H](C)[C@@H](O)[C@H](N)[C@@H]2O)C[C@@H]2O[C@](O)(C[C@@H](O)C[C@@H](O)[C@H](O)CC[C@@H](O)C[C@@H](O)CC(=O)O[C@H]1C)C[C@H](O)[C@H]2C(=O)O [Amphotericin B],-0.929 (inactive)
13,C=CC1=C(C(=O)O)N2C(=O)[C@@H](NC(=O)/C(=N\O)c3csc(N)n3)[C@H]2SC1 [Cefdinir],-0.0396 (inactive)
14,CCC1(c2ccccc2)C(=O)NCNC1=O [Primidone],0.625 (inactive)
15,"CCCCCCCCCCCCC/C=C/[C@@H](O)[C@H](CO)N(C)C [N,N-Dimethylsphingosine]",-0.409 (inactive)
16,CC1(C)O[C@@H]2C[C@H]3[C@@H]4CCC5=CC(=O)CC[C@]5(C)[C@@]4(F)[C@@H](O)C[C@]3(C)[C@]2(C(=O)CCl)O1 [Halcinonide],0.024 (inactive)
17,O=c1[nH]cnc2c1ncn2[C@H]1CC[C@@H](CO)O1 [Didanosine],-0.434 (inactive)
18,NC(=O)NO [Hydroxyurea],-0.0765 (inactive)
19,O=C1CCC(N2C(=O)c3ccccc3C2=O)C(=O)N1 (stereo not drawn) [Thalidomide],-1.01 (inactive)
20,CC(C)NNC(=O)c1ccncc1 [Iproniazid Phosphate],0.405 (inactive)

row,Compound,MALAT1 nuclear FISH intensity
1,Cc1cn(-c2cc(NC(=O)c3ccc(C)c(Nc4nccc(-c5cccnc5)n4)c3)cc(C(F)(F)F)c2)cn1 [Nilotinib],-0.228 (inactive)
2,CNC(=C[N+](=O)[O-])NCCSCc1csc(CN(C)C)n1 [Nizatidine],-0.87 (inactive)
3,"CCCCCC#CCC#CCC#CCC#CCCCC(=O)O [5,8,11,14-Eicosatetraynoic acid]",-0.86 (inactive)
4,OC(c1cc(C(F)(F)F)nc2c(C(F)(F)F)cccc12)C1CCCCN1 (stereo not drawn),3.94 (inactive)
5,CC(=O)OCC[N+](C)(C)C [Acetylcholine Chloride],-0.555 (inactive)
6,CN(C)CCc1c[nH]c2ccc(CS(=O)(=O)N3CCCC3)cc12 [Almotriptan],-1.86 (inactive)
7,CCc1ccc(CCOc2ccc(CC3SC(=O)NC3=O)cc2)nc1 (stereo not drawn),-0.494 (inactive)
8,CNCC[C@@H](Oc1ccccc1C)c1ccccc1,-0.726 (inactive)
9,C[C@]12CCC(=O)C=C1[C@@H]1C[C@@H]1[C@H]1[C@@H]3[C@@H]4C[C@@H]4[C@@]4(CCC(=O)O4)[C@@]3(C)CC[C@@H]12 [Drospirenone],0.391 (inactive)
10,CCCCC[C@H](O)/C=C/C1=C(C/C=C\CCCC(=O)O)C(=O)CC1 [Prostaglandin B2],0.128 (inactive)
11,Nc1nc(Cl)nc2c1ncn2[C@@H]1O[C@H](CO)[C@@H](O)[C@@H]1F [Clofarabine],0.00504 (inactive)
12,Cc1c(C(=O)Nc2ccc(N3C[C@@H](C)O[C@@H](C)C3)nc2)cccc1-c1ccc(OC(F)(F)F)cc1,0.333 (inactive)
13,COc1cc2c3cc1Oc1c(OC)c(OC)cc4c1[C@@H](Cc1ccc(OC(=O)c5ccc([N+](=O)[O-])cc5)c(c1)Oc1ccc(cc1)C[C@@H]3N(C)CC2)N(C)CC4,1.07 (inactive)
14,CN1[C@@H]2CC[C@H]1C[C@@H](OC(c1ccccc1)c1ccccc1)C2 [Benztropine Mesylate],-0.262 (inactive)
15,O=[N+]([O-])c1cccc2c(Br)[nH]nc12 [Bromo-7-nitroindazole],-0.538 (inactive)
16,Cc1ccsc1C(=CCCN1CCC[C@@H](C(=O)O)C1)c1sccc1C,1.21 (inactive)
17,CCCC[C@@H](C=O)NC(=O)[C@H](CC(C)C)NC(=O)OCc1ccccc1 [Calpeptin],-2.28 (inactive)
18,O=c1oc2ccccc2c(O)c1Cc1c(O)c2ccccc2oc1=O [Dicumarol],-1.34 (inactive)
19,CN1CCN(C(c2ccccc2)c2ccc(Cl)cc2)CC1 (stereo not drawn),0.624 (inactive)
